Measured values taken from PubChem BioAssay AID2289 (National Center for Advancing Translational Sciences (NCATS), 2010).
About 3,300 (0.97%) of roughly 340,000 compounds were called active. Another 9% or so got no clear call; they are omitted. Calls follow the shape of the dose curve; as a rule, active = well fitted inhibition curve with a large enough effect; inconclusive = small, poorly fitted or top-dose-only effect, or effect the other way; inactive = flat fitted curve, though single readings scatter. This is one part of the list.

Assay: qHTS Assay for Modulators of miRNAs and/or Inhibitors of miR-21; also: nearly all actives have a fitted effect of over 55% in size
Details: HeLa miR-21-FLuc reporter, luciferase luminescence, 48 h; actives lower the signal
Method in brief: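 Using DMEM plus 10% FBS, HeLa miR-21-FLuc cells are incubated with test compounds (final up to about 40uM) for 48 hours; firefly luciferase signal is then imaged following reagent-mediated lysis.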
Potency is read from the fitted curve at half-maximal effect.

Potency, active:
Cn1c(SCc2ccccc2Cl)nc2ccccc21 3.29 µM
CCOc1ncccc1C(=O)Nc1ccc2nc(C)sc2c1 8.26 µM
Clc1ccc(-c2nc3ccncc3[nH]2)cc1 7.36 µM
O=C(COc1ccc2c(c1)OCO2)Nc1cccc(F)c1 8.26 µM
O=C(CCN1C(=O)S/C(=C\C=C\c2ccccc2)C1=O)Nc1ccc(O)cc1 9.27 µM
O=[N+]([O-])c1ccc(Cc2nnc(-c3ccc(F)cc3)o2)cc1 0.826 µM
Cc1ccc(COc2ccc(C)nc2[N+](=O)[O-])cc1 0.927 µM
COc1ccc(-c2nc(-c3cccnc3)no2)cc1OC 16.5 µM
CS(=O)(=O)N1N=C(c2ccc(Br)cc2)CC1c1ccc2c(c1)OCO2 (centres undefined) 0.927 µM
COc1ccccc1Nc1ccc(Nc2ccccc2OC)nn1 7.36 µM
O=[N+]([O-])c1cccnc1NCCc1c[nH]c2ccccc12 4.14 µM
Cc1ccc(/C=N/N=C/c2ccc(C)s2)s1 0.927 µM
COc1ccccc1C(=O)OCc1nc(N)nc(Nc2ccccc2C)n1 18.5 µM
O=C(N/N=C/c1ccncc1)c1cccs1 5.21 µM
COc1ccc(CNc2ncccc2[N+](=O)[O-])cc1 18.5 µM
COc1cccc(-c2cc(C(=O)N3C(C)CCCC3C)no2)c1 (centres undefined) 3.29 µM
O=C(NC1CCCC1)c1cc(-c2ccccc2)on1 2.93 µM
Cc1nc2ccc(NC(=O)c3ccc4ccccc4n3)cc2s1 3.69 µM
COc1ccc(NC(=O)c2ccccn2)cc1OC 11.7 µM
COc1ccc(-c2cc3cc(OC)c(OC)cc3c(C)n2)cc1 7.36 µM
Cc1ccccc1-n1c(C)cc(/C=N/Nc2ccc([N+](=O)[O-])cn2)c1C 3.69 µM
Cc1cccc(/C=N\Nc2cn[nH]c(=O)c2Cl)c1 18.5 µM
Cc1ccccc1Nc1nc(N)nc(COC(=O)c2ccccc2)n1 13.1 µM
Cc1nc2ccc(NC(=O)c3cccs3)cc2s1 3.69 µM
Cn1c(SCc2ccc(C#N)cc2Cl)nc2ccccc21 4.65 µM
CCOC(=O)c1c(-c2ccccc2)cn2c(C)cc(C)nc12 5.85 µM
O=C(Nc1cccnc1Cl)c1cc(-c2cccc(O)c2)on1 18.5 µM
Cc1nc2ccc(C(=O)Nc3ccccc3Cl)cc2s1 3.69 µM
COc1ccc(-c2noc(-c3ccco3)n2)cc1OC 1.65 µM
COc1ccc(CNC(=O)CN2C(=O)CC(c3ccc(C)c(C)c3)=Nc3ccccc32)cc1 11.7 µM
CC(=O)c1c(C)nc(-c2ccc(Cl)cc2)nc1N 1.65 µM
C/C(=N/NC(=O)c1ccccc1)c1ccc(NC(=O)C(F)(F)F)cc1 4.65 µM
Cc1ccc(/C=N/NC(=O)c2ccoc2C)o1 16.5 µM
CCOC(=O)c1cc(C(=O)Nc2cccc(C)c2)nn1C 1.31 µM
COc1ccc(NC(=O)c2coc3ccccc23)cc1OC 9.27 µM
CSc1ccc(/C=N/NC(=O)c2cccs2)cc1 1.31 µM
CN(C)c1ccc(/C=C(\C#N)c2nc3ccccc3c(=O)[nH]2)cc1 0.131 µM
O=C(/C(C=Nc1ccc(F)cc1)=C(/O)c1ccco1)C(F)(F)F 4.14 µM
c1ccn(-c2ccc(-c3ccn[nH]3)cc2)c1 6.56 µM
COc1ccc(-c2nc(-c3cccnc3)no2)cc1 0.826 µM
CCOc1ccccc1NC(=O)CN1C(=O)CC(c2ccc(C)c(C)c2)=Nc2ccccc21 8.26 µM
O=C(NCC1CCCO1)c1cc(-c2ccccc2)on1 (centres undefined) 7.36 µM
C/C(=N/NC(=O)c1ccoc1C)c1ccc(NC(=O)C2CCCC2)cc1 1.31 µM
Cc1nc2ccc(NC(=O)c3ccccc3)cc2s1 5.85 µM
Cc1nc2ccc(NC(=O)c3cc(Cl)ccn3)cc2s1 0.369 µM
COc1cc(/C=N/NC(=O)c2cccs2)ccc1O 10.4 µM
Cc1ccc(/C=N/NC(=O)c2cccs2)s1 7.36 µM
Cc1ccc(C(=O)Nc2cccnc2Cl)cc1Cl 3.69 µM
O=C(N/N=C\C=C\c1ccco1)c1cc(-c2ccc3ccccc3c2)n[nH]1 4.14 µM
COc1ccc(NC(=S)Nc2ncccc2C)cc1OC 5.21 µM
CCNC(=S)/N=C(\N)Nc1nc(C)c2cc(C)ccc2n1 5.85 µM
Cc1ccc(-c2nnc(CCC(=O)NCC3C4CC5CC(C4)CC3C5)o2)s1 (centres undefined) 14.7 µM
CCOC(=O)CCSc1nc(C)c2cc(OC)ccc2n1 8.26 µM
OC1CCCN(c2c3c(nc4cc(-c5cccc(F)c5)nn24)CCCC3)C1 (centres undefined) 2.07 µM
C/C(=N\N=C\c1ccc(N(C)C)cc1)c1cccc([N+](=O)[O-])c1 13.1 µM
COC1=C/C(=C/c2c(O)c(C#N)c3ccccn23)C=CC1=O 11.7 µM
CC1Cc2ccccc2N1C(=O)COc1ccc2c(c1)OCO2 (centres undefined) 11.7 µM
Cc1nc2ccc(NC(=O)N(C)c3ccccc3)cc2s1 9.27 µM
Nc1ccc2nc(-c3ccc(Cl)cc3)[nH]c2c1 6.56 µM
COc1ccccc1NC(=O)COc1ccc2c(c1)OCO2 7.36 µM
CCOC(=O)CCSc1nc(C)c2cc(C)ccc2n1 10.4 µM
Cc1ccc(OCc2ccc(Br)cc2)c([N+](=O)[O-])n1 2.61 µM
CCn1c(SCc2ccccc2Cl)nc2ccccc21 13.1 µM
Nc1cc([N+](=O)[O-])cc2oc(-c3ccccc3)cc12 14.7 µM
O=C(c1cnn(-c2cccc(F)c2)c1)c1ccccc1O 3.69 µM
CCCn1c(C)cc(/C=C(\C#N)C(=O)OCC(=O)Nc2cc(OC)c(OC)c(OC)c2)c1C 16.5 µM
Clc1cccc(Cl)c1C1=NOC(c2nnc(-c3ccccc3)o2)C1 (centres undefined) 13.1 µM
Cc1cc2cc3c(N)[nH]nc3nc2cc1C 14.7 µM
O=C(NNc1nc2ccccc2s1)Nc1ccccc1 4.65 µM
